Sampled rows, rich in hits. Any-hit rate of the full collection: about 6.3%.
TGFb inhibitor – inhibitors of TGF-b signaling; HepG2 CAGA-GFP TGF-b/SMAD3 reporter, GFP fluorescence, 18 h; TGF-beta stimulated, 500 pg/mL final; Potency, µM (top dose mostly 46.1 µM), usual class: inhibitors; actives 1.2% (n = 410,000); AID 588855; also: nearly all actives have a fitted effect of over 65% in size
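First, reporter cells (HEPG2 CAGA-GFP) rested 2 h at 37 degrees C. Next, compounds were pinned in and TGF-beta added to 500 pg/mL final. After 18 h, GFP was imaged per cell and summed per well.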
RORg inh – blocks mouse ROR gamma transcriptional activity; P51450; Drosophila S2 Gal4-RORgamma UAS-luciferase reporter, 20 h; Potency, µM (doses to about 53.6 µM), most hits filed as inhibitors; actives 5.4% (n = 310,000); also: nearly all actives have a fitted effect of over 60% in size
Target sequence (P51450 whole entry, looked up, the tested form may be a part): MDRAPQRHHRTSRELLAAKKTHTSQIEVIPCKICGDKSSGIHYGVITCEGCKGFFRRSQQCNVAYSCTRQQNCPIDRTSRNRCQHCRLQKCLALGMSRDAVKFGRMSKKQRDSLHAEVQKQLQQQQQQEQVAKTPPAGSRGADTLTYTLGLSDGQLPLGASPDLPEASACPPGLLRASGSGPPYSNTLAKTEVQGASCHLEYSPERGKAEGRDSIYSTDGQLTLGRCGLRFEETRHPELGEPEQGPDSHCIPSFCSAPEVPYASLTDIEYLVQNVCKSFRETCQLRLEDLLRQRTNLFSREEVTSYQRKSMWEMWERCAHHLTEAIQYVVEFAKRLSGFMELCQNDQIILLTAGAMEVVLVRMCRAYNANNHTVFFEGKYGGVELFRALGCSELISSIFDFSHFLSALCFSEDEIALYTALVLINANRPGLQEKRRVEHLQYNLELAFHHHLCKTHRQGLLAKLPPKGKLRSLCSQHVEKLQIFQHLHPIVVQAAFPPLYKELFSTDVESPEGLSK
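Schneider cells (Drosophila), stable Gal4 DBD–ROR gamma + UAS-luc; 1 hr cmpd preincubation; Cu2+ induction 700 uM final; 20 hr ambient; luminescence.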
ATXN2 expr inh – ATXN2 expression inhibition. actives 0.72% (n = 360,000). AID 1745845. HEK-293 ATXN2-luciferase reporter, luminescence, 24 h. Potency, µM (series often up to 57 µM), actives largely listed as inhibitors; also: nearly all actives have a fitted effect of over 55% in size
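ATXN2-luciferase reporter cells (luciferase flanked by upstream and downstream ATXN2 gene portions) were treated 24 h at 37 °C with compounds at up to 57 uM. SteadyGlo luminescence gave expression; GF-AFC fluorescence gave viability.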
S2 tox – reduces viability in counter-screen for ATXN expression inhibitors. Potency, µM (titrated, usually from 56.7 µM), hits mostly cytotoxic. actives 0.49% (n = 400,000). AID 651635. S2 cells (HEK-293 line with an ATXN2-luciferase reporter) viability, CellTiter-Fluor protease fluorescence, 24 h; also: nearly all actives have a fitted effect of over 40% in size
HepG2 tox – kills HepG2 cells in TGF-b inhibitor counter-screen; Potency, µM (top dose mostly 46.1 µM), usual class: cytotoxic; HepG2 CAGA-GFP viability, ATP luminescence, 18 h; actives 0.76% (n = 410,000)
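HepG2 CAGA-GFP cells (1000/well, DMEM with 1% FBS) received compound, then TGF-beta at 500 pg/mL final, and were incubated 18 hours at 37 degrees C. Viability was read by CellTiter-Glo luminescence. Media-only wells were set as complete cell-killing and DMSO as no toxicity.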
VP16 counter – inhibits Gal4-VP16 luciferase reporter, ROR gamma counter-screen; Drosophila S2 Gal4-VP16 UAS-luciferase, luminescence, 20 h; Potency, µM (doses to about 53.6 µM), usual class: inhibitors; actives 3.5% (n = 310,000);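 also: Gal4-VP16 expression switched on by copper sulfate through the metallothionein promoter; nearly all actives have a fitted effect of over 50% in size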
Each line names hits and unclear results; the compound was inactive in the other large screens. Calls follow the shape of the dose curve; as a rule, active = well fitted curve in the direction sought with a large enough effect; inconclusive = small, poorly fitted or top-dose-only effect, or another doubt; inactive = no such curve, though single readings can be large; an effect the other way counts as inactive or inconclusive.

O=C(CCl)Nc1cc(-c2ccccc2)nn1-c1ccccc1	TGFb inhibitor inconclusive, RORg inh 14µM, ATXN2 expr inh inconclusive, S2 tox 32µM, VP16 counter inconclusive
COc1ccc(Cl)cc1NC(=S)NCCc1ccc(S(N)(=O)=O)cc1	none
CCCOc1cccc(C2c3c(oc4ccc(F)cc4c3=O)C(=O)N2Cc2ccc3c(c2)OCO3)c1 (configuration not stated)	none (no result: RORg inh, VP16 counter)
COc1cccc(S(=O)(=O)Nc2ccc3c(c2)[C@H]2C[C@H](CC(=O)N[C@@H](C)c4ccccc4)O[C@H](CO)[C@H]2O3)c1	S2 tox inconclusive (no result: RORg inh, VP16 counter)
CCc1nnc(NC(=O)C2CCN(c3ncnc4sc(C)c(C)c34)CC2)s1	ATXN2 expr inh inconclusive (no result: RORg inh, VP16 counter)
CCOc1ccc(N2C(=O)S/C(=C\c3cccn3C)C2=O)cc1	RORg inh inconclusive
CCOC(=O)c1oc2ccc(/C=N/O)c(Cl)c2c1C	RORg inh 0.56µM, VP16 counter 3.2µM
COc1cc(C(=O)NC(=S)N(C)Cc2ccccc2)cc(OC)c1OC	RORg inh 0.56µM, VP16 counter 3.5µM
CC(C)(C)C1C/C(=C/c2ccccn2)C(=O)/C(=C/c2ccccn2)C1 (configuration not stated)	TGFb inhibitor 0.89µM, RORg inh 5.6µM, ATXN2 expr inh 1.4µM, S2 tox 1.8µM, VP16 counter inconclusive
CCOC(=O)C1=C(c2ccccc2)NC(=S)NC1c1cccc([N+](=O)[O-])c1 (configuration not stated)	RORg inh inconclusive, S2 tox inconclusive, VP16 counter inconclusive
Cc1cc(N2CCOCC2)nc2ccc(NC(=S)NC(C)C)cc12	RORg inh 10µM, VP16 counter inconclusive (no result: ATXN2 expr inh)
CCOC(=O)c1[nH]c(C)c(C(=O)NCc2ccccc2Cl)c1C	none (no result: RORg inh, VP16 counter)
CC(=O)Nc1ccc(C2Sc3ccccc3NC3=C2C(=O)c2ccccc23)cc1 (configuration not stated)	TGFb inhibitor inconclusive, S2 tox 16µM (no result: RORg inh, VP16 counter)
O=C(Nc1ccc(OCC(=O)N2CCOCC2)cc1)c1ccccc1Cl	RORg inh 11µM, VP16 counter 7.9µM
Clc1ccccc1-c1nc(N/N=C/c2cccnc2)c2ccccc2n1	RORg inh inconclusive
COc1cc(NC(=O)Nc2nnc(N3CCCCCC3)s2)cc(OC)c1	none (no result: RORg inh, VP16 counter)
O=C1C(CCCNC(=S)NCc2ccccc2)NC(=S)N1Cc1ccccc1 (configuration not stated)	RORg inh 22µM, VP16 counter inconclusive (no result: ATXN2 expr inh)
COc1ccccc1N1CCN(Cc2nc(N)nc(Nc3ccc(C)c(Cl)c3)n2)CC1	TGFb inhibitor inconclusive, RORg inh 11µM
O=C1NC[C@@H](CCCCN2C[C@H](Cc3ccc(O)cc3)N(CC3CCCCC3)C(=O)C2=O)N(Cc2ccccc2)C1=O	none (no result: TGFb inhibitor, RORg inh, HepG2 tox, VP16 counter)
COc1ccc(Cc2nc3ccccc3n2CC(=O)N/N=C/c2ccccc2)cc1OC	none
Cc1nn(C)cc1/C=N/NC(=S)Nc1ccccc1	RORg inh 0.89µM, VP16 counter 2.2µM
Cc1cc(N2CCOCC2)nc2ccc(NC(=S)NCc3ccc4c(c3)OCO4)cc12	TGFb inhibitor inconclusive, RORg inh 22.4µM, ATXN2 expr inh inconclusive, VP16 counter inconclusive
Cc1ccc(C)c(N2CCN(S(=O)(=O)c3ccc(-c4cnc(C5CC5)o4)cc3)CC2)c1	TGFb inhibitor inconclusive (no result: RORg inh, VP16 counter)
O=C1C(=O)N(C2CCNCC2)CCN1Cc1ccccc1	none (no result: RORg inh, VP16 counter)
O=C(O)CCCCCN1C(=O)/C(=C/c2cn(-c3ccccc3)nc2-c2cccs2)SC1=S	S2 tox inconclusive (no result: RORg inh, VP16 counter)
CCN(CC)CCNC(=O)c1ccc(NC(=O)c2cccc(S(=O)(=O)Nc3ccc(C)cc3)c2)cc1	VP16 counter 16µM (no result: ATXN2 expr inh)
CC(C)CCn1c(=S)[nH]c2ncccc2c1=O	RORg inh 5µM
COc1cccc(C(=O)N2CCC(c3nc4ccccc4s3)CC2)c1	TGFb inhibitor inconclusive, S2 tox inconclusive (no result: RORg inh, VP16 counter)
COc1ccccc1-c1nnc(NC(=O)c2ccc(S(=O)(=O)N(C)CC3CCCO3)cc2)o1 (configuration not stated)	RORg inh 0.708µM, VP16 counter 1µM
CN(C)c1ccc(C(=C2c3ccccc3-c3ccccc32)c2ccc(N(C)C)cc2)cc1	none (no result: RORg inh, ATXN2 expr inh, S2 tox, VP16 counter)
Cc1cc(=O)n(Cc2c(F)cccc2Cl)c2c1c(C)nn2-c1cccc(F)c1	none (no result: RORg inh, VP16 counter)
Cc1ccn2c(NC3CCCC3)c(-c3ccccn3)nc2c1	TGFb inhibitor inconclusive, RORg inh 3.55µM, S2 tox inconclusive
CC(=O)c1cccc(NC(=S)NC2CCCCC2)c1	RORg inh 10µM, VP16 counter inconclusive
COc1cc(OC)cc(C2=Nn3c(nnc3-c3cccc(OC)c3)SC2)c1	none (no result: TGFb inhibitor, ATXN2 expr inh, S2 tox, HepG2 tox)
CCNc1nc(-c2ccc(OC(F)F)cc2)c(C)s1	RORg inh 11µM
Cc1cc2c(NC3CCCCC3)ncnc2s1	RORg inh inconclusive, VP16 counter 13µM
NS(=O)(=O)c1ccc(CCNC(=O)CSc2nc3ccsc3c(=O)n2CC(=O)O)cc1	none
CCc1cccc(NC(=S)Nc2ccc(CN3CCOCC3)cc2)c1	RORg inh 11µM, VP16 counter 20µM
CC(C)CNC(=S)NC(=O)c1ccc(Cl)cc1Cl	RORg inh 7.08µM, VP16 counter 5.62µM

Bioassay records: PubChem BioAssay, National Center for Advancing Translational Sciences (NCATS)
